Reference: PubChem BioAssay (NCI)
The panel holds about 79,000 compounds, 15% with a hit somewhere; the sample as a whole holds those more often. The source made the active and inactive calls. Cut-off read from the data, not from the text of the source: active = growth inhibition above about 70%; inactive = the rest.

Experiments:
[1] = NCI Yeast Anticancer Drug Screen. Data for the rad52 strain (AID 147);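 note: 0% = growth of vehicle-treated control cultures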; settings: S. cerevisiae rad52 mutant growth inhibition, hits give high values
Summary of the method: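 The repair-mutant yeast strain was incubated with compounds, then growth was read and inhibition derived relative to vehicle.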

[2] = NCI Yeast Anticancer Drug Screen. Data for the wt1 strain (AID 149);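 note: 0% = growth of vehicle-treated wt1 cultures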; settings: S. cerevisiae wt1 strain (SPY 50644) growth inhibition, hits give high values
Summary of the method: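 Each compound is tested on wt1 yeast and the loss of growth versus vehicle gives the inhibition value.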

[3] = NCI Yeast Anticancer Drug Screen. Data for the rad50EPP+ strain (AID 151);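 note: 0% = growth of vehicle-treated control cultures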; settings: S. cerevisiae rad50 mutant strain, hits give high values
Summary of the method: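 Vehicle-normalised growth inhibition; rad50EPP+ yeast strain, altered in DNA damage repair, compound-treated.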

[4] = NCI Yeast Anticancer Drug Screen. Data for the mgt1 strain (AID 153); settings: S. cerevisiae mgt1 mutant growth inhibition, hits give high values
Summary of the method: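 Vehicle-normalized growth inhibition is determined in mgt1 yeast, a strain selected for a defined alteration in DNA repair or cell cycle control.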

[5] = NCI Yeast Anticancer Drug Screen. Data for the rad50 strain (AID 155);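 note: 0% = growth of vehicle-only cultures of the same strain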; settings: S. cerevisiae rad50 strain growth inhibition, hits give high values
Summary of the method: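 Vehicle-treated cultures provide the reference for the growth inhibition reported for compound-exposed, repair-deficient yeast.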

[6] = NCI Yeast Anticancer Drug Screen. Data for the mec2-1 strain (AID 157); settings: S. cerevisiae mec2-1 strain, hits give high values
Summary of the method: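 Mutant yeast (mec2-1) grown with compound; growth inhibition relative to vehicle control reported.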

[7] = NCI Yeast Anticancer Drug Screen. Data for the rad14 strain (AID 159);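 note: 0% = growth of vehicle-treated control cultures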; settings: S. cerevisiae rad14 strain growth inhibition, hits give high values
Summary of the method: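 Inhibition of growth is reported for a repair-deficient yeast mutant following compound treatment, calculated relative to cultures that received vehicle.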

[8] = NCI Yeast Anticancer Drug Screen. Data for the sgs1 mgt1 strain (AID 161);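 note: 0% = growth of cultures given vehicle only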; settings: S. cerevisiae sgs1 mgt1 strain, hits give high values
Summary of the method: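 This yeast growth screen uses a strain with defined DNA-repair lesions; compound-treated growth is compared with vehicle-treated growth.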

[9] = NCI Yeast Anticancer Drug Screen. Data for the CLN2oe strain (AID 163);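 note: 0% = growth of vehicle-only control cultures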; settings: S. cerevisiae CLN2oe strain, hits give high values
Summary of the method: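 Compounds are applied to yeast harbouring a defined cell-cycle control change; reduced growth compared with vehicle-treated controls gives the value.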

[10] = NCI Yeast Anticancer Drug Screen. Data for the cln2 rad14 strain (AID 165);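 note: 0% = growth equal to vehicle treated cultures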; settings: S. cerevisiae cln2 rad14 strain, hits give high values
Summary of the method: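 Readout is yeast growth inhibition versus vehicle-treated controls, using a strain with cln2 and rad14 alterations exposed to compound.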

[11] = NCI Yeast Anticancer Drug Screen. Data for the bub3 strain (AID 167); settings: S. cerevisiae bub3 mutant strain, hits give high values
Summary of the method: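 Mutant yeast screening strain plus compound; vehicle-treated cultures serve as the 0% inhibition reference.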

[12] = NCI Yeast Anticancer Drug Screen. Data for the wt2 strain (AID 169); settings: S. cerevisiae wt2 strain growth inhibition, hits give high values
Summary of the method: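 Against vehicle-treated controls, the growth of yeast exposed to each compound was compared, and the inhibition was recorded.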

[13] = NCI Yeast Anticancer Drug Screen. Data for the mlh1 strain (AID 171);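 note: 0% = growth of vehicle-treated control cultures of the same strain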; settings: S. cerevisiae mlh1 strain growth inhibition, hits give high values
Summary of the method: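 Measured: yeast growth. Reference: vehicle-treated controls. Organism: strain with a defined alteration affecting DNA damage repair or cell cycle control, treated with compound.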

[14] = NCI Yeast Anticancer Drug Screen. Data for the sgs1 strain (AID 173);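 note: 0% = growth of vehicle-only control cultures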; settings: S. cerevisiae sgs1 mutant, hits give high values
Summary of the method: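 Each compound was added to cultures of the altered yeast strain. Growth was recorded, and inhibition was derived by comparison with vehicle controls.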

[15] = NCI Yeast Anticancer Drug Screen. Data for the mlh1 rad18 strain (AID 175); settings: S. cerevisiae mlh1 rad18 strain growth inhibition, hits give high values
Summary of the method: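 Genetically defined yeast (DNA repair-deficient) exposed to compounds; growth inhibition determined relative to vehicle.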

[16] = NCI Yeast Anticancer Drug Screen. Data for the rad18 strain (AID 177); settings: S. cerevisiae rad18 mutant growth inhibition, hits give high values
Summary of the method: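 Vehicle-treated cultures served as the baseline for scoring compound-induced growth inhibition in DNA-repair-mutant yeast.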

[17] = at 5.0 µM (retest, dose inferred, filed as 0.5)
[18] = at 50.0 µM (retest, dose inferred, filed as 5.0)

Measured: growth inhibition

O=C1c2cccc3cccc(c23)C(=O)N1O
inactive: [1]; at 1.2 µM -3% | [1]; at 3.7 µM 3% | [1]; at 11.0 µM 1% | [1]; at 33.0 µM 24% | [2]; at 1.2 µM 3% | [2]; at 3.7 µM -1% | [2]; at 11.0 µM 7% | [2]; at 33.0 µM 24% | [3]; at 1.2 µM -3% | [3]; at 3.7 µM -2% | [3]; at 11.0 µM -1% | [3]; at 33.0 µM 28% | [4]; at 1.2 µM -8% | [4]; at 3.7 µM 4% | [4]; at 11.0 µM 23% | [5]; at 1.2 µM 9% | [5]; at 3.7 µM 13% | [5]; [17] 13% | [5]; at 11.0 µM 13% | [5]; at 33.0 µM 54% | [6]; at 1.2 µM 5% | [6]; at 3.7 µM -5% | [6]; [17] 33% | [6]; at 11.0 µM 4% | [6]; at 33.0 µM 36% | [7]; at 1.2 µM 16% | [7]; at 3.7 µM 13% | [7]; at 11.0 µM 46% | [9]; at 1.2 µM 6% | [9]; at 3.7 µM 8% | [9]; at 11.0 µM 29% | [10]; at 50.0 µM 47.1% | [11]; at 1.2 µM 4% | [11]; at 3.7 µM 18% | [12]; at 1.2 µM 3% | [12]; at 3.7 µM 17% | [13]; at 1.2 µM -11% | [13]; at 3.7 µM -10% | [13]; at 11.0 µM 0% | [13]; at 33.0 µM 57% | [14]; at 1.2 µM 14% | [14]; at 3.7 µM 8% | [14]; at 11.0 µM 19% | [14]; at 33.0 µM 67% | [15]; [17] 23% | [16]; at 1.2 µM 6% | [16]; at 3.7 µM 3% | [16]; at 11.0 µM 13% | [16]; at 33.0 µM 41%
active: [1]; at 100.0 µM 84% | [2]; at 100.0 µM 86% | [3]; at 100.0 µM 89% | [4]; at 33.0 µM 81% | [4]; at 100.0 µM 95% | [5]; [18] 99% | [5]; at 50.0 µM 84.4% | [5]; at 100.0 µM 89% | [6]; [18] 98% | [6]; at 50.0 µM 87.3% | [6]; at 100.0 µM 94% | [7]; at 33.0 µM 92% | [7]; at 100.0 µM 97% | [8]; [17] 90% | [8]; [18] 98% | [8]; at 50.0 µM 90.3% | [9]; at 33.0 µM 92% | [9]; at 100.0 µM 99% | [10]; [17] 71% | [10]; [18] 98% | [11]; [17] 93% | [11]; at 11.0 µM 83% | [11]; at 33.0 µM 97% | [11]; [18] 98% | [11]; at 50.0 µM 83.3% | [11]; at 100.0 µM 98% | [12]; at 11.0 µM 92% | [12]; at 33.0 µM 98% | [12]; at 100.0 µM 99% | [13]; at 100.0 µM 90% | [14]; at 100.0 µM 91% | [15]; [18] 99% | [15]; at 50.0 µM 86.4% | [16]; at 100.0 µM 81%

O=c1cccccc1[O-].O=c1cccccc1[O-].O=c1cccccc1[O-].[Eu+3]
active: [1]; at 33.0 µM 97% | [1]; at 100.0 µM 97% | [2]; at 33.0 µM 97% | [2]; at 100.0 µM 97% | [3]; at 33.0 µM 95% | [3]; at 100.0 µM 96% | [4]; at 33.0 µM 97% | [4]; at 100.0 µM 98% | [5]; at 11.0 µM 71% | [5]; at 33.0 µM 97% | [5]; at 50.0 µM 92.5% | [5]; at 100.0 µM 93% | [6]; at 33.0 µM 90% | [6]; at 50.0 µM 91.7% | [6]; at 100.0 µM 98% | [7]; at 33.0 µM 98% | [7]; at 100.0 µM 98% | [8]; at 50.0 µM 89.7% | [9]; at 33.0 µM 92% | [9]; at 100.0 µM 98% | [10]; at 50.0 µM 86.7% | [11]; at 33.0 µM 96% | [11]; at 50.0 µM 92.8% | [11]; at 100.0 µM 98% | [12]; at 33.0 µM 99% | [12]; at 100.0 µM 98% | [13]; at 33.0 µM 95% | [13]; at 100.0 µM 98% | [14]; at 33.0 µM 98% | [14]; at 100.0 µM 98% | [15]; at 50.0 µM 89.8% | [16]; at 33.0 µM 98% | [16]; at 100.0 µM 97%
inactive: [1]; at 1.2 µM 2% | [1]; at 3.7 µM 3% | [1]; at 11.0 µM 32% | [2]; at 1.2 µM 6% | [2]; at 3.7 µM 2% | [2]; at 11.0 µM 14% | [3]; at 1.2 µM 0% | [3]; at 3.7 µM -1% | [3]; at 11.0 µM 16% | [4]; at 1.2 µM 13% | [4]; at 3.7 µM 8% | [4]; at 11.0 µM 14% | [5]; at 1.2 µM 6% | [5]; at 3.7 µM -29% | [5]; [17] 38% | [5]; [18] 38% | [6]; at 1.2 µM -1% | [6]; at 3.7 µM 2% | [6]; [17] 26% | [6]; at 11.0 µM 16% | [6]; [18] 26% | [7]; at 1.2 µM 3% | [7]; at 3.7 µM 7% | [7]; at 11.0 µM 25% | [8]; [17] 65% | [8]; [18] 65% | [9]; at 1.2 µM 5% | [9]; at 3.7 µM 11% | [9]; at 11.0 µM 25% | [10]; [17] 5% | [10]; [18] 5% | [11]; at 1.2 µM 1% | [11]; at 3.7 µM 1% | [11]; [17] 8% | [11]; at 11.0 µM 2% | [11]; [18] 8% | [12]; at 1.2 µM 1% | [12]; at 3.7 µM 3% | [12]; at 11.0 µM 22% | [13]; at 1.2 µM -4% | [13]; at 3.7 µM -1% | [13]; at 11.0 µM 13% | [14]; at 1.2 µM 2% | [14]; at 3.7 µM 1% | [14]; at 11.0 µM 26% | [15]; [17] 24% | [15]; [18] 24% | [16]; at 1.2 µM 3% | [16]; at 3.7 µM 15% | [16]; at 11.0 µM 42%
